# Assay results published in publication PMC13494018.
# Values without a mark were called inactive. The rule behind the calls is not given here.
# B1: design_614_ef6b398b-10cb-4a07-8087-96dafb4f9c83_822_dldesign_0_cycle1_af2pred (protein)
# chain: AEEEKRRAIAEAAMRQFKEIAEGAAATALANPAIADGALASVKALGKNLVEGAKAQSPELGKKAAEVAKEAIEKVEKAAKEAKAA
# B2: design_614_ef6b398b-10cb-4a07-8087-96dafb4f9c83_875_dldesign_0_cycle1_af2pred (protein)
# chain: AAARARLAAALEVAKVAADLEANAKANPATAALASATATATIKHAAAIVAEVDPAAGAAVAAAATAAEAIAIITAALKAA
# B3: design_614_ef6b398b-10cb-4a07-8087-96dafb4f9c83_884_dldesign_0_cycle1_af2pred (protein)
# chain: MAVSDTLATNLATAERLLQRGIELAKTDPQAGIAQLRAAEILAQGTAAAAAAAGDTATAARAQAVAERARQAIEEV
# B4: design_614_ef6b398b-10cb-4a07-8087-96dafb4f9c83_950_dldesign_0_cycle1_af2pred (protein)
# chain: AAAAAERTLAGIETLLEILRAAAADPRVTPAQLRAVINAARTAVEELERLDPELGREARERVEAAAREAEAAV
# B5: design_614_ef6b398b-10cb-4a07-8087-96dafb4f9c83_1043_dldesign_0_cycle1_af2pred (protein)
# chain: AAAEAAAVSKKAAELAKKALEKAKRMSPEEAINLAFQVATQAIRLGADAEAAINAIKIASEKGPEAGLKYLAEALEK
# B6: design_614_ef6b398b-10cb-4a07-8087-96dafb4f9c83_1060_dldesign_0_cycle1_af2pred (protein)
# chain: SAVEVLKRSIEAVARQALEAAERLIELDPELGERAREEVERLRAEALAAADADPAEGGALLVELLRLNAEIRRRAEELE
# B7: design_614_ef6b398b-10cb-4a07-8087-96dafb4f9c83_1110_dldesign_0_cycle1_af2pred (protein)
# chain: GEELAESAKKLMEVLKDVAKDAAARDPANAAKYLADAKKAEEEAKKALEESPEKGMQAAQDALAKFQKAAIAAAKA
# B8: design_614_ef6b398b-10cb-4a07-8087-96dafb4f9c83_1163_dldesign_0_cycle1_af2pred (protein)
# chain: EAAREAALALMNEALALLVEETGRDPRLAPALALMSKAVIEMAKDPEKGIELAEKAAEEAKKVDPEVGEKVKKLVEEAKKAVKA
# B9: design_614_ef6b398b-10cb-4a07-8087-96dafb4f9c83_1173_dldesign_0_cycle1_af2pred (protein)
# chain: LLEEALALGAEAIAEGQEAIALAVALGPEFQPFALELSRLMARIAAAQIQLVRDPEAGAAALREEIEELRRAIQELLDSL
# B10: design_614_ef6b398b-10cb-4a07-8087-96dafb4f9c83_1258_dldesign_0_cycle1_af2pred (protein)
# chain: AEQEKAAQLALNTAKAALKRAKAGSAEEARAAAETAKLAAEAAKVNSTDPAVIKEAEKVAEETKKVAEAK
# B11: design_614_ef6b398b-10cb-4a07-8087-96dafb4f9c83_1491_dldesign_0_cycle1_af2pred (protein)
# chain: EERLKEILKLIKEAKKALEESPQLAAQKLAEAAELASEFPEIAVAAVRAIAFAPNPERAKEALEEALKLAEEALKK
# B12: design_614_ef6b398b-10cb-4a07-8087-96dafb4f9c83_1557_dldesign_0_cycle1_af2pred (protein)
# chain: SAAAAALAAANAEIDAHAARAVELAAGLPHAEEVRALITAGAAAAKSGTQLAEAFRLFSEAARLSNEATRAELRKAIAAANKAALA
# B13: design_614_ef6b398b-10cb-4a07-8087-96dafb4f9c83_1662_dldesign_0_cycle1_af2pred (protein)
# chain: SEEAQKKLEEAKRLLELAKEKLATDPQQGLVYALEAQELAAEALKDPEFAEEAQEILEEASRVASQAAARAIAQAQA
# B14: design_614_ef6b398b-10cb-4a07-8087-96dafb4f9c83_1693_dldesign_0_cycle1_af2pred (protein)
# chain: AEELREEAERLREESRRLREEGIKGNAEEARKALLEINRNAGRLARLAVEASQLDPEVAAVANEALAEALENARALDETRRKLAA
# B15: design_614_ef6b398b-10cb-4a07-8087-96dafb4f9c83_1766_dldesign_0_cycle1_af2pred (protein)
# chain: ARAELEAQLAKAKEAAAQAQAAAAQLAALGGTATAAAITAAAQRALAAAEADLSKAPEALTFLQALLQQAQHQVAQLT
# B16: design_614_ef6b398b-10cb-4a07-8087-96dafb4f9c83_1868_dldesign_0_cycle1_af2pred (protein)
# chain: TAAIATATIVALTKTASRSSVEDAKKLVEVAVGIAASLSAADAKAAIDAGLKVAKELAEEKNTETASVVAKELEKGGAKVAAEKA
# B17: design_614_ef6b398b-10cb-4a07-8087-96dafb4f9c83_1883_dldesign_0_cycle1_af2pred (protein)
# chain: EEEKKKLEEIKKLLEKAMEEAIKLVAADPEVQKRLKELAEELKKAETAGEAIRVALRAASVAGQVNPEAARVILTAAEEGAKLAK
# B18: design_614_ef6b398b-10cb-4a07-8087-96dafb4f9c83_2028_dldesign_0_cycle1_af2pred (protein)
# chain: NAAAAEMAAAAAAFAATAAAAVTLSPEAGRKAVSAAFTAALTAISALGATASDEQTVAAMNTVWSTYIAATTALQAKAA
# B19: design_614_ef6b398b-10cb-4a07-8087-96dafb4f9c83_2138_dldesign_0_cycle1_af2pred (protein)
# chain: SEALRAEAARLANAALALLSRASVAFGNALSPTLATAVDAFLAADREGDAETRLAVARAALAAAEAAVAAAAAAA
# Target: CD276, Q5ZPR3
# Sequence (Q5ZPR3 whole entry): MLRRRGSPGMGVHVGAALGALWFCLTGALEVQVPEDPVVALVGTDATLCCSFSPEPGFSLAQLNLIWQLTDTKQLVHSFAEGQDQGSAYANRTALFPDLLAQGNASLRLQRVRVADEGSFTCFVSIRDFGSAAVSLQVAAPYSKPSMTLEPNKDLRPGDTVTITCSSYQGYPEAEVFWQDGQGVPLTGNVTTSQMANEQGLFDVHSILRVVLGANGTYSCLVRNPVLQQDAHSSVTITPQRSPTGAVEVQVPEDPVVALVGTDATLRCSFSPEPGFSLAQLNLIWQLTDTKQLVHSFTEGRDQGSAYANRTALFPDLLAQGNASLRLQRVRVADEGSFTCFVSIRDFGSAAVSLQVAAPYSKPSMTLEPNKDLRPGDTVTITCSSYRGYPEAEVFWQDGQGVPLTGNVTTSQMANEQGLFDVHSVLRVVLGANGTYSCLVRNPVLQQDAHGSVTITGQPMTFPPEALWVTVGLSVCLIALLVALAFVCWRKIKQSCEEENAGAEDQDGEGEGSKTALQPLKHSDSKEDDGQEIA
row,Binder,binding in a display sort
1,B1,not found
2,B2,not found
3,B3,binds (active)
4,B4,not found
5,B5,not found
6,B6,not found
7,B7,not found
8,B8,not found
9,B9,not found
10,B10,not found
11,B11,not found
12,B12,not found
13,B13,not found
14,B14,not found
15,B15,not found
16,B16,not found
17,B17,not found
18,B18,not found
19,B19,not found
